# Assay results: PubChem BioAssay (EPA / NIEHS)
# Several values for one entry are separate records, joined by “and”; a condition that tells them apart may be missing. Equal entries are not always repeated. Where a structure was tested more than once in an assay, its records may differ in their call. Activity calls are given as the source filed them. Rule for the calls: active = hit-call score of the fitted dose curve at least 0.9, where 1 is the maximum; inactive = score below 0.9.
# How the values were obtained:
# [1] = BSK_3C_SRB: Viability Assessment in the BioMAP Diversity Plus: 3C Assay (AID 2283023); conditions: primary human endothelial cells (HUVEC);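 note: fitted both ways against DMSO so a hit may be signal rise or drop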
# Outline: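 Overt cytotoxicity is gauged in parallel confluent HUVEC cultures by SRB total-protein staining at the time of biomarker measurement, 24 h after dosing. Gain or loss of signal is fitted versus DMSO.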
# [2] = read-out: Matrix Metallopeptidase 1 (MMP1), MMP1 (gene 4312); assay: BSK_BE3C_MMP1: BioMAP Diversity Plus: BE3C Assay for Matrix Metallopeptidase 1 (MMP1) Biomarker Activity (AID 2283024); conditions: primary human bronchial epithelial cells; actives raise or lower the signal
# Outline: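 ELISA read-out of MMP1 in human lung bronchial epithelial primary cultures, 24 h post-dose; bidirectional curve fit vs DMSO baseline, gain or loss of signal scored.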
# [3] = BSK_3C_Vis: BioMAP Diversity Plus: 3C Assay for Morphology Visualization (AID 2283025); conditions: primary human endothelial cells (HUVEC);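 note: fitted both ways so gain or loss versus DMSO counts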;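 for AC50: light microscopy image of cell morphology used as background control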
# Outline: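 HUVEC, 3C system; light microscopy of morphology at 24 h post-dose. Bidirectional fit vs DMSO baseline. Secondary readout, background-control function.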
# [4] = read-out: Pselectin, SELP (gene 6403); assay: BSK_4H_Pselectin: BioMAP Diversity Plus: 4H Assay for Pselectin Biomarker Activity (AID 2283026); conditions: primary human endothelial cells (HUVEC); actives raise or lower the signal
# Outline: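 HUVEC, 24 h chemical exposure; P-selectin read by ELISA. Bidirectional curve fit vs DMSO baseline; gain or loss of signal scored.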
# [5] = BSK_4H_SRB: Viability Assessment in the BioMAP Diversity Plus: 4H Assay (AID 2283027); conditions: primary human endothelial cells (HUVEC);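 note: cells exposed to compound for 24 h before staining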;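 for AC50: curves fitted both ways versus DMSO so AC50 may be loss or gain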
# Outline: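 Cytotoxicity readout: sulforhodamine B (0.1%) staining of total protein after 10% TCA fixation, measured at 560 nm in human umbilical vein endothelium at 24 h. DMSO set the baseline; fitting was bidirectional.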
# [6] = read-out: Thrombomodulin, THBD (gene 7056); assay: BSK_3C_Thrombomodulin: BioMAP Diversity Plus: 3C Assay for Thrombomodulin Biomarker Activity (AID 2283029); conditions: primary human endothelial cells (HUVEC); actives raise or lower the signal
# Outline: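 HUVEC, 3C conditions; compound 24 h; thrombomodulin by ELISA; bidirectional curve fit vs DMSO baseline; parallel SRB total-protein staining for cytotoxicity.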
# [7] = read-out: Urokinase-type plasminogen activator receptor (uPAR), PLAUR (gene 5329); assay: BSK_4H_uPAR: BioMAP Diversity Plus: 4H Assay for Urokinase-type plasminogen activator receptor (uPAR) Biomarker Activity (AID 2283030); conditions: primary human endothelial cells (HUVEC); actives raise or lower the signal
# Outline: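 Endpoint derived via bidirectional curve fitting against DMSO baseline; readout was ELISA detection of uPAR on umbilical vein endothelial cells at 24 h post-treatment, with SRB-stained parallel cultures assessing cytotoxicity.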
# [8] = read-out: Vascular endothelial growth factor receptor 2 (Homo sapiens) (UniProt P35968); assay: BSK_4H_VEGFRII: BioMAP Diversity Plus: 4H Assay for Vascular endothelial growth factor receptor 2 (VEGFR2) Biomarker Activity (AID 2283031); conditions: primary human endothelial cells (HUVEC); actives raise or lower the signal;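 for AC50: cell-surface VEGFR2 protein level quantified by ELISA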
# Outline: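 In this multiplexed HUVEC system, biomarker ELISA was performed after 24 h chemical exposure. Parallel SRB staining (TCA fixation, 560 nm) tracked cytotoxicity; DMSO served as baseline.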
# [9] = read-out: Human Leukocyte Antigen - DR isotype (HLADR), HLA-DRA (gene 3122); assay: BSK_BE3C_HLADR: BioMAP Diversity Plus: BE3C Assay for Human Leukocyte Antigen - DR isotype (HLADR) Biomarker Activity (AID 2283032); conditions: primary human bronchial epithelial cells; actives raise or lower the signal
# Outline: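 Primary human bronchial epithelial cells (BE3C); 24 h chemical exposure; HLA-DR by ELISA; bidirectional curve fit vs DMSO baseline.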
# [10] = read-out: Vascular cell adhesion molecule 1 (VCAM1), VCAM1 (gene 7412); assay: BSK_4H_VCAM1: BioMAP Diversity Plus: 4H Assay for Vascular cell adhesion molecule 1 (VCAM1) Biomarker Activity (AID 2283033); conditions: primary human endothelial cells (HUVEC); actives raise or lower the signal;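 for outcome: cell-surface VCAM-1 protein measured by ELISA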
# Outline: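 HUVEC, 24 h post-dose; VCAM-1 by ELISA. Bidirectional curve fit vs DMSO baseline. Parallel SRB total-protein stain (0.1% SRB after 10% TCA fixation, 560 nm) for cytotoxicity.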
# [11] = read-out: Interferon-gamma inducible Protein 10 (IP10), CXCL10 (gene 3627); assay: BSK_BE3C_IP10: BioMAP Diversity Plus: BE3C Assay for Interferon-gamma inducible Protein 10 (IP10) Biomarker Activity (AID 2283034); conditions: primary human bronchial epithelial cells; actives raise or lower the signal
# Outline: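 ELISA readout of IP-10 in BE3C system: primary human bronchial epithelial cells, 24 h post-dosing; bidirectional curve fit vs DMSO baseline.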
# [12] = read-out: Monokine induced gamma interferon (MIG), CXCL9 (gene 4283); assay: BSK_BE3C_MIG: BioMAP Diversity Plus: BE3C Assay for Monokine induced gamma interferon (MIG) Biomarker Activity (AID 2283035); conditions: primary human bronchial epithelial cells; actives raise or lower the signal;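 for outcome: MIG protein measured by ELISA in BE3C cultures after 24 h of dosing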
# Outline: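 hu bronchial epithelial 1° cells, 24 h cpd; MIG by ELISA; bidirectional fit, DMSO = baseline.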
# [13] = read-out: Transforming growth factor beta 1 (TGFb1), TGFB1 (gene 7040); assay: BSK_BE3C_TGFb1: BioMAP Diversity Plus: BE3C Assay for Transforming growth factor beta 1 (TGFb1) Biomarker Activity (AID 2283036;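 for outcome: TGF-b1 protein level measured by ELISA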); conditions: primary human bronchial epithelial cells; actives raise or lower the signal
# Outline: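 Read-out: ELISA for TGF-b1 in primary human bronchial epithelial cultures, 24 h post-dose. Bidirectional curve fitting vs DMSO control; gain or loss of signal both scored.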
# [14] = read-out: Plasminogen activator inhibitor-1 (PAI1), SERPINE1 (gene 5054); assay: BSK_BE3C_PAI1: BioMAP Diversity Plus: BE3C Assay for Plasminogen activator inhibitor-1 (PAI1) Biomarker Activity (AID 2283037); conditions: primary human bronchial epithelial cells; actives raise or lower the signal
# Outline: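 ELISA read-out of PAI-1 from human bronchial epithelial primary cells, 24 h post-dosing; bidirectional curve fit vs DMSO baseline, gain or loss of signal scored.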
# [15] = read-out: urokinase plasminogen activator (uPA), PLAU (gene 5328); assay: BSK_BE3C_uPA: BioMAP Diversity Plus: BE3C Assay for urokinase plasminogen activator (uPA) Biomarker Activity (AID 2283038); conditions: primary human bronchial epithelial cells; actives raise or lower the signal;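 for outcome: uPA protein level quantified by ELISA in cell cultures; uPA read one day after compound addition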
# Outline: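 Using confluent primary human lung bronchial epithelial cultures, we dosed chemicals, waited 24 h, then ran a uPA ELISA, fitting bidirectionally against DMSO.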
# [16] = read-out: Urokinase-type plasminogen activator receptor (uPAR), PLAUR (gene 5329); assay: BSK_BE3C_uPAR: BioMAP Diversity Plus: BE3C Assay for Urokinase-type plasminogen activator receptor (uPAR) Biomarker Activity (AID 2283039); conditions: primary human bronchial epithelial cells; actives raise or lower the signal;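 for outcome: uPAR protein level measured by ELISA on the cells; cells exposed to compound for one day before measurement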
# Outline: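 ELISA readout of uPAR on human lung primary bronchial epithelial cells, 24 h post-dosing. Bidirectional curve fit relative to DMSO vehicle baseline; gain or loss of signal both scored.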
# [17] = read-out: Interleukin-6 (IL6), IL6 (gene 3569); assay: BSK_CASM3C_IL6: BioMAP Diversity Plus: CASM3C Assay for Interleukin-6 (IL6) Biomarker Activity for (AID 2283040); conditions: primary human coronary artery smooth muscle cells; actives raise or lower the signal
# [18] = read-out: Tissue plasminogen activator (tPA), PLAT (gene 5327); assay: BSK_BE3C_tPA: BioMAP Diversity Plus: BE3C Assay for Tissue plasminogen activator (tPA) Biomarker Activity (AID 2283041); conditions: primary human bronchial epithelial cells; actives raise or lower the signal;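 for outcome: tPA level quantified by ELISA one day after compound addition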
# Outline: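 ELISA read-out of tPA on human primary bronchial epithelial cells, 24 h post-dosing; bidirectional fit vs DMSO negative control/baseline.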
# [19] = read-out: Interleukin-8 (IL8), CXCL8 (gene 3576); assay: BSK_CASM3C_IL8: BioMAP Diversity Plus: CASM3C Assay for Interleukin-8 (IL8) Biomarker Activity (AID 2283042); conditions: primary human coronary artery smooth muscle cells; actives raise or lower the signal;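 note: IL-8 protein level quantified by ELISA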
# [20] = BSK_BE3C_SRB: Viability Assessment in the BioMAP Diversity Plus: BE3C Assay (AID 2283028); conditions: primary human bronchial epithelial cells;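 note: measured 24 h after chemical dosing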
# Outline: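 SRB total-protein staining (0.1%, after TCA fixation) of chemically dosed human bronchial epithelial primary cells at 24 h; DMSO serves as the negative control for bidirectional curve fitting.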
smiles,measurement,setting,value
CCOC(=O)CC(CC(=O)OCC)(OC(C)=O)C(=O)OCC,outcome,[1],inactive
same,outcome,[2],inactive
same,outcome,[3],inactive
same,outcome,[4],inactive
same,outcome,[5],inactive
same,outcome,[6],inactive
same,outcome,[7],inactive
same,outcome,[8],inactive
same,outcome,[9],inactive
same,outcome,[10],inactive
same,outcome,[11],inactive
same,outcome,[12],inactive
same,outcome,[13],inactive
same,outcome,[14],inactive
same,outcome,[15],inactive
same,outcome,[16],inactive
same,outcome,[17],inactive
same,outcome,[18],inactive
same,outcome,[19],inactive
CC/C(=C\C(=N/O)C(N)=O)C(C)[N+](=O)[O-] (centres undefined),outcome,[1],inactive
same,outcome,[2],inactive
same,outcome,[3],inactive
same,outcome,[4],inactive
same,outcome,[5],inactive
same,outcome,[6],inactive
same,outcome,[7],inactive
same,outcome,[8],inactive
same,outcome,[9],inactive
same,outcome,[10],inactive
same,AC50,[11],29.8 µM (active)
same,outcome,[12],inactive
same,outcome,[13],inactive
same,outcome,[14],inactive
same,outcome,[15],inactive
same,outcome,[16],inactive
same,outcome,[17],inactive
same,outcome,[18],inactive
same,outcome,[19],inactive
Cn1cnc([N+](=O)[O-])c1Sc1ncnc2nc[nH]c12,AC50,[1],19.9 µM (active) and 12.6 µM (active) and 14 µM (active)
same,outcome,[2],inactive
same,outcome,[3],inactive
same,outcome,[4],inactive
same,outcome,[5],inactive
same,AC50,[6],3.36 µM (active)
same,outcome,[6],inactive
same,outcome,[7],inactive
same,outcome,[8],inactive
same,outcome,[9],inactive
same,AC50,[10],8.19 µM (active) and 9.52 µM (active)
same,outcome,[10],inactive
same,outcome,[11],inactive
same,outcome,[12],inactive
same,outcome,[13],inactive
same,outcome,[14],inactive
same,outcome,[15],inactive
same,outcome,[17],inactive
same,AC50,[18],6.7 µM (active)
same,outcome,[18],inactive
same,outcome,[19],inactive
CC(C)CCCCCCCOC(=O)CCCCC(=O)OCCCCCCCC(C)C,outcome,[1],inactive
same,outcome,[2],inactive
same,outcome,[3],inactive
same,outcome,[4],inactive
same,outcome,[5],inactive
same,outcome,[20],inactive
same,outcome,[6],inactive
same,outcome,[8],inactive
same,outcome,[9],inactive
same,outcome,[10],inactive
same,outcome,[11],inactive
same,outcome,[12],inactive
same,outcome,[13],inactive
same,outcome,[14],inactive
same,outcome,[15],inactive
same,outcome,[17],inactive
same,outcome,[18],inactive
same,outcome,[19],inactive
CC(O)CN(CCN(CC(C)O)CC(C)O)CC(C)O (centres undefined),outcome,[1],inactive
same,outcome,[2],inactive
same,outcome,[3],inactive
same,outcome,[4],inactive
same,outcome,[5],inactive
same,outcome,[20],inactive
same,outcome,[6],inactive
same,outcome,[8],inactive
same,outcome,[9],inactive
same,outcome,[10],inactive
same,outcome,[11],inactive
same,outcome,[12],inactive
same,outcome,[13],inactive
same,outcome,[14],inactive
same,outcome,[15],inactive
same,outcome,[17],inactive
same,outcome,[18],inactive
same,outcome,[19],inactive
COc1cccc(-c2ccc(/C=C\CN3CCCCCC3)cc2Cl)c1,AC50,[1],25.8 µM (active)
same,AC50,[2],4.82 µM (active)
same,AC50,[3],14.9 µM (active)
same,AC50,[4],26.5 µM (active)
same,AC50,[5],27.9 µM (active)
same,outcome,[6],inactive
same,AC50,[7],26.9 µM (active)
same,AC50,[8],32.6 µM (active)
same,AC50,[9],29.4 µM (active)
same,AC50,[10],28.4 µM (active)
same,AC50,[11],27.9 µM (active)
same,AC50,[12],32.7 µM (active)
same,AC50,[13],25.8 µM (active)
same,outcome,[14],inactive
same,AC50,[15],23.6 µM (active)
same,AC50,[16],25.2 µM (active)
same,outcome,[17],inactive
same,AC50,[18],29.2 µM (active)
same,outcome,[19],inactive
